A selection: hits, their analogues and other compounds. The true share with any hit is near 2.8%.
PvdQ inh = P. aeruginosa PvdQ acylase inhibition; purified PvdQ acylase, fluorescence plate reader; inhibition, % at 10 µM; 0.063% of 340,000 active; AID 488965; in the data active = inhibition above about 30%, passing the limit was not always enough
SIRT5 block = inhibitors of human sirtuin-5 desuccinylase; Q9NXA8; Purified SirT5, succinyl-peptide AMC, trypsin-coupled fluorescence; inhibition, % at 15 µM; 1.1% of 330,000 active; AID 652115; in the data active = inhibition above about 15%
Target sequence (Q9NXA8 whole entry, looked up): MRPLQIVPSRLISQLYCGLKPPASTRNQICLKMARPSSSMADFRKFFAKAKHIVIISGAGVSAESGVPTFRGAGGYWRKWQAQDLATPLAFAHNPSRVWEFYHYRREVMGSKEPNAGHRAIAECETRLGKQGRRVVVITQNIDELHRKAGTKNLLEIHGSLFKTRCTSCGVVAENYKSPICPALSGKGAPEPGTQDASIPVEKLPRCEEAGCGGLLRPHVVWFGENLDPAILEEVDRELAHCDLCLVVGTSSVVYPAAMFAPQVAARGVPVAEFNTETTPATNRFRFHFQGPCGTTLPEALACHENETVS
FGF22 binding = shifts melting point of recombinant human FGF22 | Q9HCT0 | AID 651658 | recombinant FGF22 thermal shift, SYPRO orange fluorescence; percent of sucrose octasulfate shift, DMSO zero | activity (Tm shift, normalised), % at 9.99 µM | 1.5% of 340,000 active;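 active = mean Tm shift, scaled 0 neutral to 100 positive control, at about 1.3% or above, every replicate too, limit read from the data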
Target sequence (Q9HCT0 whole entry, looked up): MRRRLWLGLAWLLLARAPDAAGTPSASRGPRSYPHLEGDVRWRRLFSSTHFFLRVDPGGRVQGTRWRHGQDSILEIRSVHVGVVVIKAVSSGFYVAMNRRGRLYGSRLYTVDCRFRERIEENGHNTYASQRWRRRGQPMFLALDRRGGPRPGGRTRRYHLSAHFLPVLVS
CDK5 p35 inh = inhibitors of human CDK5/p35 kinase; inhibition, % at 10 µM; Q00535+Q15078; 0.01% of 330,000 active; Recombinant CDK5/p35, ADP-Glo luminescence, 60 min;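 active = highest replicate inhibition of at least 50% and at least 75% of replicates reaching 50%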
PglD inh = inhibitors of Campylobacter jejuni PglD acetyltransferase; purified PglD enzyme, DTNB colorimetric CoA detection; inhibition, % at 12.5 µM; 0.098% of 360,000 active; in the data active = inhibition above about 16%, passing the limit was not always enough
dFosB activator = enhances mouse delta FosB homodimer DNA binding; P13346; purified delta FosB, TAMRA-CDK5 oligo fluorescence polarization; percent of positive-control signal above neutral wells; activation, % at 25 µM; 0.99% of 340,000 active; AID 493131;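 active = mean activation above about 17%, with every replicate also reaching it, limit read from the data, passing the limit was not always enough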
A number is an active result; – = inactive; ? = inconclusive; · = no result given.

SMILES	PvdQ inh	SIRT5 block	FGF22 binding	CDK5 p35 inh	PglD inh	dFosB activator
COc1ccc(NC(=O)COc2nc3ccccc3nc2N2CCOCC2)c(OC)c1	–	–	43.2	–	·	–
COc1ccc(S(=O)(=O)/N=C2/NC(=O)/C(=C/c3ccco3)S2)cc1	–	16	1.4	–	·	–
Cc1ccc(NC(=O)c2cc(Cl)ccc2[N+](=O)[O-])cc1C	–	·	·	–	·	–
C/C=C/c1ccc([C@@H]2[C@@H](CO)N(C(C)=O)[C@H]2CN(C(=O)COC)C(C)C)cc1	·	34	–	·	–	·
CN(C)C(=O)c1ccc(-c2ccc([C@H]3[C@@H](CO)N4CCCCN(C(=O)C5CCCC5)C[C@@H]34)cc2)cc1	·	–	–	·	–	·
C[C@H](CO)N1C[C@H](C)[C@H](CN(C)C(=O)Nc2cc(F)ccc2F)Oc2cc(/C=C/c3ccccc3)ccc2S1(=O)=O	·	·	2.0	·	–	·
CO[C@H]1CN(C)C(=O)c2ccc(NC(C)=O)cc2OC[C@@H](C)N(C(=O)C2CC2)C[C@H]1C	·	–	–	·	–	·
CCNC(=O)[C@@H]1[C@@H](CO)[C@@H]2Cn3c(ccc(-c4ccc(OC)cc4)c3=O)[C@@H]2N1Cc1nccs1	·	–	–	·	–	·
C[C@H]1CCCCO[C@@H](CN(C)Cc2ccc3c(c2)OCO3)[C@@H](C)CN([C@@H](C)CO)C(=O)c2cc(NS(=O)(=O)c3ccc(Cl)cc3)ccc2O1	·	–	·	·	–	·
CCNC(=O)C[C@@H]1C=C[C@H](NC(=O)C2CCOCC2)[C@@H](CO)O1	·	–	–	·	–	·
Cc1csc2ncc(C(=O)N3c4ccccc4CC3C)c(=O)n12 (stereo not drawn)	–	16	–	–	–	–
CC(=O)N1CCc2cc(S(=O)(=O)N3CCCCCC3)ccc21	–	–	–	–	–	–
C=CCc1cc(/C=C2/NC(=O)NC2=O)cc(OCC)c1O	–	–	43	–	·	–
CC(C)CC#Cc1ccc2c(c1)O[C@@H](CN(C)C(=O)NC1CCCC1)[C@H](C)CN([C@H](C)CO)S2(=O)=O	·	25	–	·	–	·
CC(C)c1ccc(NC(=O)c2snc3ccc(Cl)cc23)cc1	–	–	44.3	–	·	–
CC(=O)c1ccc(N2CC(C)(C)C2=O)cc1	–	–	43.0	–	–	–
C[C@@H]1CCCCO[C@@H](CN(C)CC2CCCCC2)[C@H](C)CN([C@@H](C)CO)C(=O)c2cc(NC(=O)C3CCCCC3)ccc2O1	·	–	–	·	–	·
CCOC(=O)c1c(CN(C)C)n(-c2ccccc2)c2cc(Br)c(OC)cc12	–	–	–	–	–	–
Cc1cc(C)cc(OCC(O)CN2CCC(CN3C(=O)c4cccc5cccc(c45)C3=O)CC2)c1 (stereo not drawn)	–	–	–	–	–	51.9
COc1ccc(C(=O)N/N=C/c2c(CO)cnc(C)c2O)cc1	–	–	44	–	·	–
C/C(CC(=O)Nc1ccc(C)c(Cl)c1)=N\NC(=O)c1ccncc1	–	–	44	–	·	–
O=C(O)C1CCCCC1C(=O)Nc1ccc(S(=O)(=O)N2CCCC2)cc1 (stereo not drawn)	–	17	·	–	–	–
COc1ccc(Cn2cc3c(-c4ccc(F)cc4)nnc-3c3cc(OC)c(OC)cc32)cc1	–	–	–	–	–	34.3
CO[C@@H]1CN(C)C(=O)c2cc(NC(=O)Nc3c(C)noc3C)ccc2OC[C@H](C)N(C)C[C@@H]1C	·	–	–	·	–	·
Cc1cccc(/C(N)=N/OC(=O)COc2ccccc2Cl)c1	–	16.9	–	–	·	–
SMILES	PvdQ inh	SIRT5 block	FGF22 binding	CDK5 p35 inh	PglD inh	dFosB activator
CC=Cc1ccc2n(c1=O)C[C@H]1[C@H](CO)[C@@H](C(=O)N[C@@H](C)c3ccccc3)[C@@H]2N1CC1CC1 (mixture of isomers)	·	–	–	·	–	·
CCN(CC)CCN(C(=O)Cn1nnc(-c2ccc(OC)c(OC)c2)n1)C(C(=O)NC1CCCC1)c1ccc(F)cc1 (stereo not drawn)	–	–	1.7	–	–	–
CC(=O)N1[C@H](CO)[C@@H](c2ccccc2)[C@H]1CN(C(=O)NC(C)C)C1CCCC1	·	–	–	·	–	·
C/C(=N/NC(=O)OC(C)(C)C)c1ccco1	–	–	43.6	–	·	–
Cc1ccc(NC(=S)NC(=O)c2cncc(Br)c2)cc1Cl	·	29	–	·	–	·
COc1ccc(CNC(=O)C[C@H]2CC[C@H](NC(=O)c3ccc4c(c3)OCO4)[C@H](CO)O2)cc1	·	–	–	·	–	·
Nc1nc(Cl)cc(Sc2ccc(F)cc2)n1	–	·	·	–	·	–
Cc1ccc(NC(=O)COC(=O)c2cc(Cl)ccc2[N+](=O)[O-])cc1	–	–	–	–	·	–
O=C(COC(=O)CSc1ccc([N+](=O)[O-])cc1)NCc1cccs1	–	15	–	–	–	–
C[C@H](CO)N1C[C@H](C)[C@@H](CN(C)S(=O)(=O)c2ccc(Cl)cc2)Oc2ccc(N(C)C)cc2CC1=O	·	–	–	·	–	·
COC(=O)c1oc2ccccc2c1NC(=O)c1ccccc1O	–	–	43	–	–	–
COc1cc(C)c(C(=O)Oc2cc(C)c(C(=O)O)c(O)c2)c(O)c1	–	·	–	–	–	–
Cc1ccc(C(=O)COC(=O)CNC(=O)CN2C(=O)c3ccccc3C2=O)cc1	–	·	·	–	·	–
CC1CCN(S(=O)(=O)c2ccc(C(=O)N(C)C3CCS(=O)(=O)C3)cc2)CC1 (stereo not drawn)	–	24.9	–	–	–	–
C[C@H](CO)N1C[C@H](C)[C@@H](CN(C)C(=O)Nc2ccc(F)cc2)Oc2c(NS(=O)(=O)c3cn(C)cn3)cccc2C1=O	·	–	–	·	–	·
CO[C@H]1CN(C)C(=O)c2ccc(NC(=O)C3CC3)cc2OC[C@@H](C)N(C(=O)c2ccccc2F)C[C@H]1C	·	18	–	·	–	·
CC1(C)OC2OC(C(=O)N/N=C/c3ccccc3F)C3OC(C)(C)OC3C2O1 (stereo not drawn)	–	–	44	–	–	–
CC1=C(C#N)c2nc(N)c(C#N)c(C)c2/C1=C\c1ccc(OCC(=O)O)c(Cl)c1	–	19	–	–	·	–
CCCOc1ccc(C(=O)N/N=C/c2c[nH]c3ccc(Br)cc23)cc1	–	–	–	–	–	–
Nc1ccc2nc(-c3cccc(-c4nc5ccc(N)cc5[nH]4)c3)[nH]c2c1	–	17	–	–	·	?
C[C@H]1CN([C@@H](C)CO)C(=O)c2cc(C3=CCCCC3)cnc2O[C@@H]1CN(C)Cc1cccnc1	·	–	–	·	–	·
O=C(C[n+]1ccccc1)N/N=C/c1ccc(F)cc1	–	112	–	–	·	–
CC(C)c1onc(C(=O)Nc2cccc(Cl)c2)c1[N+](=O)[O-]	–	–	43	–	·	–
COCC(=O)N(C)C[C@@H]1Oc2ncc(C3=CCCC3)cc2C(=O)N([C@H](C)CO)C[C@@H]1C	·	–	–	·	·	·

Screens as filed in PubChem BioAssay.
